Measurements reported in PubChem BioAssay.
Active and inactive are the calls of the source.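 Rule for the calls, unless noted: active = visually confirmed hit in the image check and inhibition above 20%; inconclusive = visually confirmed hit but inhibition not above 20%; inactive = no visual hit in the image check.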

What was measured:
[1] = inhibitors of TNFa-induced NFkB p65 translocation, primary screen, imaging, HUVEC, MLSMR starter and 10KST1 sets (AID 438;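 active = inhibition above 20% together with a positive visual image hit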;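 note: compound added about 3h40 before a 20 min TNFalpha stimulation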;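 for inhibition: signal is the nuclear over cytoplasmic p65 intensity ratio per well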); conditions: HUVEC TNFa-induced p65 nuclear translocation; cell count: measured here: nuclei count (cytotoxicity indicator), at 2.08 µM; inhibition: at 2 µM, stronger effect = higher value, 0% TNFa-plus-vehicle, 100% no-TNFa wells
[2] = reduction of polyQ htt aggregates in cells – imaging, exon1htt(103Q)mCFP cells, high-content imaging, primary screen (AID 483;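 active = visual image review flags a hit and inhibition of aggregation exceeds 20%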;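 note: compound exposure lasted 3 days before fixation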;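 for nuclei count: percent of the per-plate median nuclei count of sample wells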); conditions: exon1htt(103Q)mCFP cell line, aggregate imaging, at 2 µM; inhibition of aggregation: stronger effect = higher value; nuclei count: measured here: cell count, toxicity
[3] = endothelial E-selectin expression blockers – imaging, HUVEC, immunofluorescence, MLSMR starter and 10KST1 sets, primary screen (AID 487); conditions: HUVEC TNFalpha-induced E-selectin immunofluorescence imaging, at 2 µM; inhibition: stronger effect = higher value; nuclei count: measured here: cell number, toxicity;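 for inhibition: signal is fraction of cell area covered by stained E-selectin grains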;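 for nuclei count: 100% = median nuclei count of all wells on the same plate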
[4] = biological target: Voltage-gated potassium channel subunit beta-2 (Rattus norvegicus) (UniProt P62483); assay: inhibitors of rat Kvbeta2 reductase activity – biochemical, NADPH fluorescence, primary screen (AID 622;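 active = fluorescence slope higher than the sample average by over 3 SD, cut at about -0.22 in these data, passing the limit was not always enough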;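 note: slope of raw intensity against log time taken from 70 to 1610 s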); conditions: recombinant KvBeta, 4-cyanobenzaldehyde reduction, at 10 µM, stronger effect = higher value
Sequence of Voltage-gated potassium channel subunit beta-2 (Rattus norvegicus) (P62483 whole entry, looked up): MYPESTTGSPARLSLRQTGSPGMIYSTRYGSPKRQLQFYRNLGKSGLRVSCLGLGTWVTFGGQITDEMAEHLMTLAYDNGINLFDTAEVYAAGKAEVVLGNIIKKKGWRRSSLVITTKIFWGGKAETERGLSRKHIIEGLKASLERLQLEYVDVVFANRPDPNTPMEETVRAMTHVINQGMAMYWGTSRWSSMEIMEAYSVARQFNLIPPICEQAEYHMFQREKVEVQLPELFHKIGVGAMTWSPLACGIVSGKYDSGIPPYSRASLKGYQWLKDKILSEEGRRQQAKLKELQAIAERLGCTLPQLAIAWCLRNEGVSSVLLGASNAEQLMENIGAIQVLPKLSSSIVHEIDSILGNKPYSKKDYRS

[5] = biological target: Voltage-gated potassium channel subunit beta-2 (Rattus norvegicus) (UniProt P62483); assay: enhancers of rat Kvbeta2 NADPH turnover – biochemical, NADPH fluorescence, primary screen (AID 623;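 active = NADPH fluorescence slope more negative than the mean of all samples by about 3 SD, 99.7% confidence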;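 note: fluorescence intensity change per second fitted from 20 to 320 s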); conditions: Recombinant KvBeta, NADPH fluorescence decrease slope, 10 min; at 10 µM; stronger effect = lower value
[6] = biological target: Alpha-2C adrenergic receptor (Homo sapiens) (UniProt P18825); assay: compounds altering alpha2C-coupled GIRK flux – cell-based, HEK293 alpha2C/GIRK1/2, thallium flux, primary screen (AID 624;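 active = fluorescence slope after compound addition differing from the mean of all screened samples at 99.7% confidence, in either direction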;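 note: slope of fluorescence ratio to pre-addition baseline per second over 15 to 24 s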); conditions: thallium flux BTC fluorescence, at 10 µM, actives lie on both sides
Sequence of Alpha-2C adrenergic receptor (Homo sapiens) (P18825 whole entry, looked up): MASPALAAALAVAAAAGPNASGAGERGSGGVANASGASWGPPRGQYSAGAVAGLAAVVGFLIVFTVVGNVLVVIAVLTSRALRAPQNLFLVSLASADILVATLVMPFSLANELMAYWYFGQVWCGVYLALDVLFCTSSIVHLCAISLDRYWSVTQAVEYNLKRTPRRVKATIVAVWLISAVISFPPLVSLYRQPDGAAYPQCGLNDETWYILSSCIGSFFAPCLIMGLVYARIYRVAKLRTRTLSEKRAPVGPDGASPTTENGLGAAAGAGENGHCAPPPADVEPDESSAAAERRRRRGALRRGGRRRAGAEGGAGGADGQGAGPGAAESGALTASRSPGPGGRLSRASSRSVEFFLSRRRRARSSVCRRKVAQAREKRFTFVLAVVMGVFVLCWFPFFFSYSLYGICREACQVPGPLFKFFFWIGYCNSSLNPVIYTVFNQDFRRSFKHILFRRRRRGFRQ

[7] = blockers of RIG-like receptor reporter activation – cell-based, Sendai virus stimulus, luciferase, 10K MLSCN set, TLR/RLR signaling modifier project, primary screen (AID 602276;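 active = inhibition at or above 50% at 10 µM; inactive = inhibition below 50%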;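 note: firefly luciferase from ISG56 promoter only with Renilla not read in this screen; 0% = Sendai virus plus DMSO and 100% = medium plus DMSO without virus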); conditions: HEK293 RL24 IRF3 luciferase reporter, at 10 µM, stronger effect = higher value
[8] = TLR3 IRF3 reporter activation blockers – cell-based, poly I:C stimulus, luciferase, 10K MLSCN set, primary screen (AID 602277;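 active = inhibition of the reporter signal at or above 50%; inactive = inhibition below 50%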); conditions: HEK293-TLR3 RL24 IRF3 luciferase reporter, at 10 µM, stronger effect = higher value

| Structure (SMILES) | cell count [1] | inhibition [1] | inhibition of aggregation [2] | nuclei count [2] [%] | inhibition [3] | nuclei count [3] [%] | fluorescence slope [4] | NADPH fluorescence slope [5] | slope [6] | inhibition [7] | inhibition [8] |
| --- | --- | --- | --- | --- | --- | --- | --- | --- | --- | --- | --- |
| O=C(O)C1CC=CCC1C(=O)Nc1cc(Cl)ccc1Cl (centres undefined) | 389 | 4.2% (inactive) | -1.2% (inactive) | 98.5 | 5.3% (inactive) | 102 | -0.505 (inactive) | -2.3e-05 (inactive) | 0.00676 (inactive) | -11.2% (inactive) | 1.01% (inactive) |
| Cc1ccc(-n2nnnc2SCC(=O)Nc2c(C)n(C)n(-c3ccccc3)c2=O)cc1 | 637 | -1.1% (inactive) | 4.2% (inactive) | 91.4 | -18.7% (inactive) | 106 | -0.583 (inactive) | -1.3e-05 (inactive) | 0.00453 (inactive) | -6.61% (inactive) | -12.3% (inactive) |
| C=C(Cl)COc1ccc2c(C)cc(=O)oc2c1 | 319 | -6.8% (inactive) | -0.8% (inactive) | 71.6 | -31.6% (inactive) | 101 | -0.587 (inactive) | 3.6e-07 (inactive) | 0.00646 (inactive) | -24.5% (inactive) | -67.7% (inactive) |
| COc1cc(S(=O)(=O)n2nnc3ccccc32)c(OC)cc1Cl | 629 | -3.3% (inactive) | -68.5% (inactive) | 93 | -51.9% (inactive) | 122 | -0.382 (inactive) | 3.8e-05 (inactive) | 0.00868 (inactive) | 13.5% (inactive) | -7.7% (inactive) |
| CC(=O)c1cccc(NC(=O)CCOc2ccccc2)c1 | 580 | 7.4% (inactive) | 6% (inactive) | 101 | 1.3% (inactive) | 119 | -0.428 (inactive) | 4.3e-05 (inactive) | 0.00322 (inactive) | -37.6% (inactive) | -83.6% (inactive) |
| C=CCOC(=O)COc1ccc2c(C)c(C)c(=O)oc2c1C | 373 | -3.6% (inactive) | -9.6% (inactive) | 102 | -22.7% (inactive) | 105 | -0.608 (inactive) | -5.7e-06 (inactive) | 0.00552 (inactive) | -3.09% (inactive) | 3.78% (inactive) |
| O=C(C1CCN(C2CC(=O)N(c3ccc(F)cc3)C2=O)CC1)N1CCOCC1 (centres undefined) | 326 | 6.1% (inactive) | 19.1% (inactive) | 79.5 | 12.7% (inactive) | 75.9 | -0.512 (inactive) | -2.5e-05 (inactive) | 0.00647 (inactive) | 7.33% (inactive) | 13% (inactive) |
| O=C(c1cnccn1)N(c1ccccc1)C1(C(=O)NC2CCCC2)CCCCC1 | 630 | -15.7% (inactive) | 4.8% (inactive) | 96.4 | -31.9% (inactive) | 116 | -0.518 (inactive) | -5.8e-05 (inactive) | 0.00495 (inactive) | 6.65% (inactive) | 16.5% (inactive) |
| O=C(CSc1nnc(CNC(=O)c2cccs2)o1)NCCc1ccccc1 | 644 | -2.2% (inactive) | -14.6% (inactive) | 82.7 | -25.7% (inactive) | 115 | -0.375 (inactive) | -4.4e-05 (inactive) | 0.00483 (inactive) | 18.5% (inactive) | 16.6% (inactive) |
| COC(=O)n1c(=S)oc2cc(Cl)ccc21 | 673 | 8.2% (inactive) | -25.1% (inactive) | 106 | 16.4% (inactive) | 93 | -0.638 (inactive) | 1.8e-05 (inactive) | 0.0107 (inactive) | 16.6% (inactive) | 31.1% (inactive) |
| Cc1ccc(C)c(C(=O)CC2(O)C(=O)Nc3ccccc32)c1 (centres undefined) | 602 | -11% (inactive) | 23.6% (inactive) | 62.9 | -108% (inactive) | 126 | -0.416 (inactive) | -3.2e-05 (inactive) | 0.00493 (inactive) | 3.23% (inactive) | -1.7% (inactive) |
| COc1cccc(-c2cc(C(=O)N3CCc4ccccc4C3)no2)c1 | 550 | -17% (inactive) | 1% (inactive) | 111 | 18.5% (inactive) | 99.8 | -0.445 (inactive) | 7.7e-06 (inactive) | 0.0069 (inactive) | -3.65% (inactive) | 13.4% (inactive) |
| COc1cc(OC)cc(C(=O)N2c3ccc(F)cc3CCC2C)c1 (centres undefined) | 282 | -4.7% (inactive) | 19% (inactive) | 83.6 | -85.9% (inactive) | 103 | -0.524 (inactive) | -4.4e-05 (inactive) | 0.0061 (inactive) | 12.9% (inactive) | 21.8% (inactive) |
| O=C(CN1C(=O)c2ccccc2S1(=O)=O)NCc1ccccc1Cl | 698 | 4.2% (inactive) | 8.6% (inactive) | 106 | -45.6% (inactive) | 108 | -0.599 (inactive) | -1.3e-05 (inactive) | 0.0066 (inactive) | 9.36% (inactive) | 22.5% (inactive) |
| O=C(OCCN(CCOC(=O)c1ccncc1)S(=O)(=O)c1cccs1)c1ccncc1 | 888 | 10.8% (inactive) | -22.1% (inactive) | 110 | -180% (inactive) | 123 | -0.581 (inactive) | 1e-05 (inactive) | 0.00486 (inactive) | 7.42% (inactive) | 11.5% (inactive) |
| CCOC(=O)C(NC(C)=O)(Nc1ccc(S(=O)(=O)Nc2nccs2)cc1)C(F)(F)F (centres undefined) | 523 | -1% (inactive) | 27% (inactive) | 93.8 | 4.2% (inactive) | 95.9 | -0.645 (inactive) | 1.5e-06 (inactive) | 0.00657 (inactive) | 14.8% (inactive) | 30.2% (inactive) |
| C/C=C(\CS(=O)(=O)c1ccccc1)S(=O)(=O)c1ccccc1 | 167 | 2.2% (inactive) | 9.7% (inactive) | 101 | -49.3% (inactive) | 73 | -0.508 (inactive) | -1.7e-05 (inactive) | 0.00524 (inactive) | 19.1% (inactive) | 21.9% (inactive) |
| CCOC(=O)C(NC(C)=O)(NS(=O)(=O)c1ccccc1)C(F)(F)F (centres undefined) | 537 | -2.4% (inactive) | 18.4% (inactive) | 88.5 | 39.5% (inactive) | 90.8 | -0.616 (inactive) | 5.2e-06 (inactive) | 0.00712 (inactive) | 10.5% (inactive) | 14.2% (inactive) |
| CC1CCN(S(=O)(=O)c2cccc(C(=O)Nc3ccccn3)c2)CC1 | 338 | -4.3% (inactive) | 26.3% (inactive) | 78 | 4.5% (inactive) | 90.4 | -0.338 (inactive) | -4.1e-05 (inactive) | 0.00478 (inactive) | 18.4% (inactive) | 23.9% (inactive) |
